HTT cytoprotect: cytoprotection in Huntington HTT-Q103 PC12 cell model; PC12 HTT-Q103 induced, cytoprotection, ATP luminescence, 40 h; Potency, µM (series often up to 56.4 µM), inactives show cytoprotection (ATP increase), actives largely listed as activators; 0.14% of 230,000 active; note: % of control where 0% means no effect; nearly all actives have a fitted effect of over 45% in size
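Cells were plated at 1500 per well in phenol red-free DMEM with 5% equine and 5% calf serum. Tebufenozide (100 nM final) and compounds were added, then ATPlite reagent, and luminescence was read.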
NPSR antag: antagonists of human neuropeptide S receptor cAMP signaling; Potency, µM (highest dose often 38.3 µM), without a hit: at the top dose activity change, negative = inhibition, actives largely listed as inhibitors; CHO-NPSR cells, cAMP TR-FRET, antagonist mode; 1% of 220,000 active; Q6W5P4; note: % is set by controls: 0 for no effect and ±100 for the full control effect; nearly all actives have a fitted effect of over 50% in size
Target sequence (Q6W5P4 whole entry, looked up): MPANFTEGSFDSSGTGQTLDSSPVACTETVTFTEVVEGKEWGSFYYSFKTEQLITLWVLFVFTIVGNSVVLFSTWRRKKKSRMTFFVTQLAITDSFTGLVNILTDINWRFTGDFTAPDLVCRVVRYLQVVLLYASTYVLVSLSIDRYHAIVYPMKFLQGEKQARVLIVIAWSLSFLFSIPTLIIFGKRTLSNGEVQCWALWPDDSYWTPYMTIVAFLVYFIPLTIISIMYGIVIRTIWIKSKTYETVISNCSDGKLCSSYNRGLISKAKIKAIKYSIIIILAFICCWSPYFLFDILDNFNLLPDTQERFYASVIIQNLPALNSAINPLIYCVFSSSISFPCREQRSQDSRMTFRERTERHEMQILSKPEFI
LMNA splice mod: LMNA splicing modulation | HeLa LMNA splicing GFP/RFP minigene ratio, 48 h | Potency, µM (highest dose often 46.1 µM), inactives show at the top dose ratio change, negative = inhibition, most hits filed as inhibitors | 0.01% of 200,000 active | AID 1487; active = well fitted inhibition curve with a large enough effect in the signal ratio, with a control signal flat, not every such curve was filed as active; inconclusive = small, poorly fitted or top-dose-only effect, or effect the other way, or a change in a side signal; the % refers to the signal ratio; note: % is set by controls: 0 for no effect and ±100 for the full control effect
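S3 HeLa stable clones carrying a lamin A-EGFP splicing minigene plus DsRed2 were seeded at 600 cells/well in Opti-MEM with 2% FBS, pin-dosed and incubated 48 h at 37°C. Acumen cytometry (488 nm) gave the GFP/RFP total-intensity ratio.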
HttQ103 aggreg: inhibitors of mutant huntingtin aggregate formation in PC12 cells; Potency, µM (series often up to 46.1 µM), for the others: at the highest dose activity change, negative = inhibition, most hits filed as inhibitors; PC12 HttQ103-GFP aggregates, Acumen cytometry, 40 h; 1.1% of 220,000 active; note: % is set by controls: 0 for no effect and ±100 for the full control effect; nearly all actives have a fitted effect of over 60% in size
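Huntingtin Q103 exon 1–GFP aggregates in induced PC12 cells (100 nM tebufenozide) were quantified by cytometry from lysates, with compounds dosed in titration.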
Epigenetic reg: epigenetic control regulation, reporter derepression | AID 1865 | 0.2% of 280,000 active | Potency, µM (highest dose often 53.9 µM), inactives show at the top dose GFP activation, most hits filed as activators | murine LDR cells, GFP reporter derepression, 30 h; note: % of control where 0% means no effect; nearly all actives have a fitted effect of over 60% in size
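Reporter derepression read as number of fluorescent GFP-positive objects, 20-120 um in size, counted by laser-scanning cytometer. Mouse LDR line with an epigenetically silenced CMV-GFP locus; compound incubation 30 h, 37 C.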
An asterisk follows results filed as active; ? = inconclusive; / = no result given; [ ] = another dose, or the depositor's remark. Rows were chosen to be rich in hits. Some 1.5% of all compounds tested hit in one or more screens of this group. Unless noted, calls come from the whole dose curve; as a rule, active = well fitted curve in the direction sought with a large enough effect; inconclusive = small, poorly fitted or top-dose-only effect, or another doubt; inactive = no such curve, though single readings can be large; an effect the other way counts as inactive or inconclusive. Potency is the fitted concentration of half-maximal effect.

SMILES | HTT cytoprotect | NPSR antag | LMNA splice mod | HttQ103 aggreg | Epigenetic reg
COc1cc(OC)cc(C(=O)N2CCN(C(=O)c3cccc(F)c3)CC2)c1 | 11%[0.074 µM] | -11%[46.1 µM] | 1% | -4% | 1%
COc1cc(C(=O)Nc2nc(-c3ccc(Cl)cc3)c(C)s2)ccc1OCC(=O)Nc1ccc(F)cc1 | -15%[10 µM] | 4µM* | 0% | ? | 6%
COc1ccc(N2CCN(C(=O)CCc3c(C)nc4cc(-c5cccc(F)c5)nn4c3C)CC2)cc1 | / | / | / | / | 1%
CN(CC(=O)O)CC(=O)O | 13%[10 µM] | / | / | / | /
CC1CN(S(=O)(=O)c2ccc(C(=O)Nc3nnc(-c4ccccn4)o3)cc2)CC(C)O1 (configuration not stated) | -23% | 2% | 11%[9.22 µM] | -8% | 5%
Cc1ccc2[nH]c(=O)c(CN(Cc3ccc4c(c3)OCO4)Cc3nnnn3C3CCCC3)cc2c1 | -26%[10 µM] | 13µM* | ? | -5%[9.22 µM] | -1%
O=C(O)CCC(=O)N1N=C(c2c(-c3ccccc3)c3cc(Cl)ccc3[nH]c2=O)CC1c1cccs1 (configuration not stated) | 2.8µM* | -4% | -3% | -6% | 1%
COC(=O)[C@@H]1CCCN1C(=O)[C@H]1C[C@@H]1[C@H](NC(=O)OCc1ccccc1)c1ccccc1 | 1% | / | / | / | -1%
Cc1cc(/C=N/n2cnnc2)c(C)n1-c1ccc(OCc2ccc(F)cc2)cc1 | -30%[10 µM] | -2%[46.1 µM] | ? | 7.1µM* | -1%
Cc1ccc(-n2c(O)c(C=Nc3ccccc3-c3n[nH]c(=S)[nH]c3=O)c3ccccc3c2=O)c(C)c1 | -162% | -57% | -3%[46 µM] | ? | 4%
COCC(C)NC(=O)CSc1nnc(-c2cccc(S(=O)(=O)N3CCCCC3)c2)o1 (configuration not stated) | / | 1% | / | 4% | -2%
CC(C)N1C(=O)/C(=C\c2nc3ccccc3c(=O)n2-c2ccccc2)c2ccccc21 | / | -41% | ? | ? | 0%
O=C1N/C(=C/c2ccc(N3CCOCC3)cc2)C(=O)N1Cc1ccc(F)cc1 | -26% | -10%[46.1 µM] | 19% | -10% | 0%
O=P(O)(O)OP(=O)(O)OP(=O)(O)O | -12% | / | 6% | 25% | /
O=C(NNC(=S)NC1CCCCC1)c1sc2ccccc2c1Cl | -1%[10 µM] | -20% | ? | 5% | 2%
Cc1ccc(CNc2ncnc3onc(-c4ccc(F)cc4)c23)cc1 | / | / | 3%[46 µM] | / | -2%
Cc1cccc(C)c1NC1=NC2(CCCCC2)N=C(N)N1 | 0.63µM* | -12%[46.1 µM] | -13% | / | -1%
CCN(CC)c1ccc2nc3c(=O)n(C)c(=O)n(C)c3nc2c1 | / | / | / | / | 13µM*
Cc1ccccc1N(C)C(=O)c1noc2c1COc1ccccc1-2 | / | / | / | / | 0%
CCOc1ccc(NS(=O)(=O)c2ccc(NC(=O)N3CCCC3)cc2)cc1 | / | / | 5%[46 µM] | / | 1%
CCCn1c(-c2ccc(F)cc2)nc2c(NC3CC4CCC(C3)N4C)nc(C)nc21 (configuration not stated) | -39% | / | / | / | 2%
Cc1ccc(-c2cc(C(=O)Nc3ccc(SC(F)F)cc3)no2)cc1F | / | / | / | / | -3%
CC(=O)N[C@@H](CCC(=O)O)C(=O)O | 2µM* | / | / | 8% | /
CC1(C)CC(=O)C(/C=N/c2ccccn2)=C(O)C1 | -5% | -4%[46.1 µM] | -5% | 22µM* | -4%
CN(C)S(=O)(=O)c1ccc(-c2csc(N/N=C/c3ccco3)n2)cc1 | 21%[10 µM] | -9% | / | 0%[9.22 µM] | 2%
SMILES | HTT cytoprotect | NPSR antag | LMNA splice mod | HttQ103 aggreg | Epigenetic reg
NS(=O)(=O)c1ccc(N=Nc2c(-c3ccccc3)[nH]n(-c3nc(-c4ccccc4)cs3)c2=O)cc1 | 22%[10 µM] | -3%[46.1 µM] | ? | 5.6µM* | 1%
CN(c1ncnc(N)c1[N+](=O)[O-])C1CCS(=O)(=O)C1 (configuration not stated) | -12% | 21% | / | 4.5µM* | -2%
N#CC(C#N)=C1C=CC=CN1/C(=C\c1ccco1)C(=O)c1ccc(Br)cc1 | 32%[10 µM] | ? | ? | ? | ?
CCOC(=O)C1CCCN(C(=O)Nc2ccccc2)C1 (configuration not stated) | / | 6%[46.1 µM] | 7% | 0.63µM* | 0%
COC(=O)C1=C(C(=O)OC)[C@@H]2N(C)c3ccccc3[C@@]23C[C@@H](CO)N(C(=O)c2ccco2)C3=N1 | -43%[10 µM] | / | -23%[9.22 µM] | / | /
CC(C)(C)c1ccc(-n2nc(C#N)c(Cl)cc2=O)cc1 | -192% | -55% | / | 5µM* | 0%
O=C(CSc1nc(=O)[nH]c2c1CCC2)NCc1ccc(Cl)cc1 | / | / | -11%[46 µM] | / | 0%
CCC(Oc1ccccc1)C(=O)Nc1cc(-c2cccc(C)c2)nn1-c1ccccc1 (configuration not stated) | / | / | 3%[46 µM] | / | 4%
O=C1c2ccccc2C(=O)c2c(NCCCN(CCO)CCO)cccc21 | -154% | 13µM* | ? | ? | ?
C/C(=N\NC(=O)c1ccccc1)c1nc2ccccc2n1C | / | 9% | ? | 11µM* | -2%
O=P(c1ccccc1)(c1ccccc1)c1nc(-c2ccc(Cl)cc2)oc1N1CCOCC1 | -19% | 10µM* | ? | 20%[9.22 µM] | 10%
CN(c1cccc(NC(=O)c2ccc(C(C)(C)C)cc2)c1)S(C)(=O)=O | -164% | 16% | / | 11µM* | -1%
Cc1nc2ccccc2cc1OCc1ccc(Cl)cc1 | / | -1%[46.1 µM] | ? | 7.9µM* | -1%
Clc1ccc(/C=C\c2nc(Cl)c(-c3ccc(Cl)cc3)c(Cl)n2)cc1 | -2%[10 µM] | / | / | / | /
CCOC(=O)c1nnc(-c2ccc(C)cc2)nc1Oc1ccccc1Cl | / | -27%[46.1 µM] | -21% | 22µM* | ?
CCc1c(C)nc2ncnn2c1Nc1ccc(C#N)c(Cl)c1 | -3% | 14%[7.67 µM] | -7% | 13µM* | 1%
Cc1nc([N+](=O)[O-])c(Sc2nc3ccccc3n2C)n1Cc1ccccc1 | 22%[10 µM] | -23% | ? | 10µM* | -2%
CC(=O)N/N=C/c1ccc([N+](=O)[O-])o1 | -367% | / | / | 32µM* | /
NCCNC[C@H](O)CO | -2%[10 µM] | / | / | / | /
Cc1ccc(-n2nc3c(n2)/C(=N/O)CC/C3=N\O)cc1 | -31%[10 µM] | -11%[46.1 µM] | -5% | 2% | -1%
O=C(Nc1nc(-c2cccs2)c(C(=O)C(F)(F)F)s1)c1ccccc1 | / | -37% | ? | 10µM* | 1%
Cc1ccc(C(=O)NCCCNc2ccc(C(F)(F)F)cc2[N+](=O)[O-])cc1 | -8%[10 µM] | -4% | -11% | -19% | 2%
CCCOCc1ccc(O)c2ncccc12 | -57%[10 µM] | -39% | / | -44%[9.22 µM] | 3.5µM*
Cc1cc(NC(=O)CSc2nc(-c3ccccc3)c(C#N)c(=O)[nH]2)no1 | -10%[0.074 µM] | 7.9µM* | 10% | 3% | -3%
COc1ccc(C(=O)N/N=C/c2cccc3cccnc23)cc1 | -89% | -14%[46.1 µM] | ? | ? | 4%
CCCCC[C@H](O)/C=C/C=C\CCCCCCCCCC(=O)O | -19% | / | / | / | 1%
O=C(/C=C/c1ccco1)NC(=S)Nc1cccc(-c2nc3ccccc3o2)c1 | -77% | 1.6µM* | ? | ? | 4%

Source: PubChem BioAssay
